# Screens from PubChem.
# IL1B secr inh = qHTS for Inhibitors of Inflammasome Signaling: IL-1-beta AlphaLISA Primary Screen | 360,000 tested, 4.7% active | activity change, % at 57.5 µM | THP-1 LPS/ATP IL-1B secretion, AlphaLISA, 16 h; hits give low values; in the data active means activity change below about -50%; inconclusive means mostly about -30% to -49%
#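 Secreted IL-1B measured by AlphaLISA bead assay after 16 h compound exposure of THP-1 cells; compounds (final up to 57.5 uM) added 1 h before LPS (250 ng/mL) and ATP (1.25 mM) stimulation; lower signal means less secretion.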
# RORg inh = qHTS for inhibitors of ROR gamma transcriptional activity | Nuclear receptor ROR-gamma (Mus musculus), P51450 | Drosophila S2 Gal4-RORgamma UAS-luciferase reporter, 20 h | Potency, µM (series often up to 53.6 µM), for the others: at the top dose activity change, negative = inhibition, actives largely listed as inhibitors | 310,000 tested, 5.4% active | AID 2551, 2010; further: potency means the concentration at half of the fitted maximal effect; nearly all actives have a fitted effect of over 60% in size
# Target sequence (P51450 whole entry, looked up, the tested form may be a part): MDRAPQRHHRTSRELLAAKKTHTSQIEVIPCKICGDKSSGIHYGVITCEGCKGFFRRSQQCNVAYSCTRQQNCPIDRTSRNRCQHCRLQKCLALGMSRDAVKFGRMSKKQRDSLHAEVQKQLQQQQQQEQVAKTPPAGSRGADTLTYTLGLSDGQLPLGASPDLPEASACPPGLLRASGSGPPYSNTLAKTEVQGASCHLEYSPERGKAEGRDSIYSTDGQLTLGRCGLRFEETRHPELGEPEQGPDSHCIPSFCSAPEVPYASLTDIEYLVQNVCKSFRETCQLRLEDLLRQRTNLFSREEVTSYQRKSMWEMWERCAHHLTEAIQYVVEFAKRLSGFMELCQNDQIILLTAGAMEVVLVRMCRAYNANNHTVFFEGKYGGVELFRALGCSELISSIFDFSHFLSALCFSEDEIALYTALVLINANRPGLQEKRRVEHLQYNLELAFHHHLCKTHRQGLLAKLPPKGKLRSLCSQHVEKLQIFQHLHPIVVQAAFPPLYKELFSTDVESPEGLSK
#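 Luciferase reporter read in Schneider cells carrying Gal4-RORγ (mouse) and UAS-Photinus luciferase; cells given compound 1 h before 700 uM copper sulfate induction, then incubated 20 h at ambient temperature.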
# DT40 TDP1 no CPT = qHTS for Inhibitors of human tyrosyl-DNA phosphodiesterase 1 (TDP1): qHTS in cells in absence of CPT. DT40 Tdp1-/- hTDP1 cells, no CPT, ATP luminescence, 48 h. Potency, µM (titrated, usually from 46.2 µM), inactives show at the highest dose activity change, negative = growth inhibition, most hits filed as inhibitors. 420,000 tested, 15% active; further: potency means the concentration at half of the fitted maximal effect; nearly all actives have a fitted effect of over 55% in size
#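 Growth of hTDP1-complemented DT40 Tdp1-knockout cells is measured by ATP luminescence after at least 48 hr compound exposure at 37 °C, with DMSO substituting for the 20 nM CPT used in the parallel screen.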
# VP16 counter = VP16 counterscreen qHTS for inhibitors of ROR gamma transcriptional activity; Drosophila S2 Gal4-VP16 UAS-luciferase, luminescence, 20 h; Potency, µM (titrated, usually from 53.6 µM), without a hit: at the top dose activity, negative = inhibition, most hits filed as inhibitors; 310,000 tested, 3.5% active; AID 2546, 2010;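 further: Gal4-VP16 expression switched on by copper sulfate through the metallothionein promoter; potency means the concentration at half of the fitted maximal effect; nearly all actives have a fitted effect of over 50% in size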
# TDP1 cell CPT = qHTS for Inhibitors of human tyrosyl-DNA phosphodiesterase 1 (TDP1): qHTS in cells in presence of CPT; 420,000 tested, 12% active; Potency, µM (series often up to 46.2 µM), inactives show at the highest dose activity change, negative = growth inhibition, usual class: inhibitors; AID 686979, 2013; chicken DT40 Tdp1-/-;hTDP1 cells + 20 nM CPT, ATP luminescence, 48 h; further: potency means the concentration at half of the fitted maximal effect; nearly all actives have a fitted effect of over 55% in size
#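 Chicken DT40 Tdp1-/- cells complemented with human TDP1, 400 cells/well, exposed to compounds plus 20 nM camptothecin for at least 48 h at 37 C; viability read as ATP content by CellTiter-Glo luminescence.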
# ELG1 repair inh = qHTS screen for small molecules that inhibit ELG1-dependent DNA repair in human embryonic kidney (HEK293T) cells expressing luciferase-tagged ELG1; HEK293T ELG1-luciferase reporter, luminescence, 16 h; DNA damage induced by 5-fluorouridine; 330,000 tested, 2.3% active; Potency, µM (titrated, usually from 46.1 µM), for inactives: at the highest dose activity change, negative = inhibition, most hits filed as inhibitors; further: potency means the concentration at half of the fitted maximal effect; nearly all actives have a fitted effect of over 55% in size
#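 Reporter activity after DNA damage by 5-fluorouridine is monitored. Compound-treated cells incubate 16 hr at 37 °C, then ONE-Glo is added for 30 min before luminescence reading.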
# Numbers without * were called inactive; ? = inconclusive; . = no result shown; [ ] = remark or other dose. An excerpt weighted towards active compounds, which were near 21% of everything screened. Unless noted, the call rests on the fitted dose curve; in most records, active means well fitted curve in the direction sought with a large enough effect; inconclusive means small, poorly fitted or top-dose-only effect, or another doubt; inactive means no such curve, though single readings can be large; an effect the other way counts as inactive or inconclusive. On the % scale 0 is the no-effect control and ±100 the full control effect.
SMILES,IL1B secr inh,RORg inh,DT40 TDP1 no CPT,VP16 counter,TDP1 cell CPT,ELG1 repair inh
Cc1ccc(N(Cc2cccs2)C(=O)COc2ccccc2[N+](=O)[O-])cc1,.,.,23.1µM*,.,20.6µM*,.
COc1cc(OC)c2ccc(=O)oc2c1C(CCN1CCCC(C)C1)c1ccc2c(c1)OCO2 (stereo not drawn),0.0,-25.7%,14.6µM*,-8.0%,10.3µM*,9.5%
O=C1NC[C@@H](CCCCN2CCN(CCc3ccccc3)C(=O)C2=O)N(Cc2ccccc2)C1=O,20.1,.,-2.3%,.,-6.9%,.
C/C(CCN1CCCCc2nc(C)c(C)cc21)=N\OC[C@@H](O)[C@@H]1O[C@@H]2OC(C)(C)O[C@@H]2[C@H]1O,.,18.5%[10 µM],.,4.3%[10 µM],.,.
CCOc1cc(/C=N\NC(=O)c2ccc(NC(=O)C(C)(C)C)cc2)ccc1OC(=O)c1cccc(C)c1,117.2,5.7%,8.2µM*,-4.9%,11.6µM*,?
Cc1ccccc1N=C1SC(CC(=O)Nc2ccc3ccccc3c2)C(=O)N1Cc1ccccn1 (stereo not drawn),?,-9.8%,20.6µM*,?,18.4µM*,?
CC(=O)c1c(C(C)=O)c(C)n(-c2ccc(C)c(NC(=O)c3ccccc3Cl)c2)c1C,-3.3,23.4%,?,-2.8%,?,?
COc1ccc(C2=C(N)c3ccccc3C2=O)cc1,-8.2,22.9%,?,4.3%,?,?
COc1ccc(CN2CCN(C(=O)c3ccccc3C(=O)c3ccccc3)CC2)cc1OC,8.5,.,-19.3%,.,?,.
CC(C)OC(=O)N(C)C[C@H]1OCc2cn(nn2)CCCC(=O)N([C@H](C)CO)C[C@@H]1C,3.3,.,-14.7%,.,-6.7%,.
CCOC(=O)c1c(C)nc2sc3c(=O)n(-c4ccc(C(C)=O)cc4)nnc3c2c1-c1ccc(Cl)cc1,-15.4,9.6%,16.4µM*,4.8%,?,?
CCN(CC)C(=O)c1sc2c(c1C)c(=O)n(Cc1ccccc1)c(=O)n2Cc1ccc(Cl)cc1,.,.,4.61µM*,.,?,.
CCN(CC(=O)NCc1ccc(F)cc1)CC(=O)Nc1ccccc1-c1ccccc1,-4.1,?,?,-10.7%[10 µM],?,-8.3%
CCC(c1nc2ccccc2[nH]1)n1c(-c2ccnc(Cl)c2)nc2ccccc21 (stereo not drawn),?,.,-17.6%,.,-8.2%,.
CN(C(=O)c1ccc2c(c1)OCO2)C1(C)CCS(=O)(=O)C1 (stereo not drawn),7.4,.,-6.0%,.,21.2%,5.8%
COC(=O)c1ccc(Cn2c(=O)cc(C)c3c(C)nn(C)c32)cc1,.,.,16.4µM*,.,10.3µM*,.
CCOc1ccc(CCN2C(=O)C(=O)N([C@@H](Cc3ccccc3)CN3CCC[C@@H]3CN3C(=O)C(=O)NC[C@@H]3Cc3ccc(O)cc3)C[C@@H]2Cc2ccccc2)cc1,2.7,.,11.4%,.,-4.9%,.
CCCCCCCNC(=O)C1(CC2CC(c3cccc(Br)c3)=NO2)CCNCC1 (stereo not drawn),-101.6*,23.3%,16.4µM*,-15.1%,13µM*,?
CCc1nc2nc(C)cc(Nc3ccc(OC)cc3)n2n1,.,.,-6.4%,.,?,.
CCNc1ccc(S(=O)(=O)NCCN(C)C)cc1[N+](=O)[O-],7.0,10.3%,-6.9%,16.5%,0.4%,-7.6%
COc1cccc(C(C)NC(=O)Nc2cc(Cl)ccc2OC)c1 (stereo not drawn),21.2,-35.9%,?,-22.7%,0.1%,4.9%
COc1ccc(C2=NCCn3nc4cc([N+](=O)[O-])ccc4c32)cc1,7.3,.,-7.7%,.,-20.2%,10.2%
COCCNC(=O)C1(C)Cc2c(-c3ccc(N(C)C)cc3)ccnc2O1 (stereo not drawn),9.5,.,4.61µM*,.,5.17µM*,.
CC(C)c1ccc(CN2CCC2(C)C(=O)Nc2cccc(Oc3ccccc3)c2)cc1 (stereo not drawn),29.1,.,18.4µM*,.,?,.
Cc1nnc(NCc2cccc(Cl)c2)c2ccccc12,-20.7,-0.5%,?,14.0%,?,0.6%
SMILES,IL1B secr inh,RORg inh,DT40 TDP1 no CPT,VP16 counter,TDP1 cell CPT,ELG1 repair inh
O=C(COC(=O)c1cc(-c2ccc(Cl)s2)nc2ccccc12)NCc1ccco1,-5.6,-19.7%,16.4µM*,-7.3%,18.4µM*,-2.5%
Cc1ccc(NC(=O)CCCN2C(=O)COc3ccc(C)cc32)c(Cl)c1,.,.,7.31µM*,.,?,.
CC(=O)OCCCN(C)CC/C=C1/c2ccccc2CSc2ccccc21,-69.8*,.,?,.,?,.
c1ccc(-c2ccccc2OCCCN2CCCCCC2)cc1,?,-12.7%,?,-3.1%,?,?
CC=C(/C(=C/C)c1ccc(O)cc1)c1ccc(O)cc1,.,-1.8%[2.98 µM],.,-13.8%[17 µM],.,.
O=C(Nc1ccc(Br)c2ccccc12)c1ccc2ccccc2c1O,-50.8*,?,8.2µM*,?,8.2µM*,?
CC(C)(C)c1ccc(C(O)c2ncc(-c3ccc4ccccc4c3)[nH]2)cc1 (stereo not drawn),-5.9,.,18.4µM*,.,?,.
c1ccc2c(c1)C1=NCCN1c1ccccc1-2,-105.4*,.,2.31µM*,.,2.91µM*,.
COc1ccc(NC(=O)CN2CCN(CC(=O)Nc3ccccc3OC)CC2)c(OC)c1,17.5,-1.2%,-8.0%,-23.5%,-4.1%,-13.6%
COc1cc2c(cc1OC)CN(C(=O)c1oc3ccccc3c1C)CC2,-10.7,13.7%,23.1µM*,-2.3%,20.6µM*,?
CC(=O)N1CCSc2ccc(S(=O)(=O)NCc3ccccc3)cc21,28.8,25.7%,?,-8.9%,?,-0.5%
COc1ccc(CCNC(=O)C(=O)NCC2OCCN2S(=O)(=O)c2ccc3c(c2)OCCO3)cc1OC (stereo not drawn),2.5,2.4%,?,-4.8%,?,11.6µM*
